From PubChem BioAssay
USP1 inh: Inhibitors of USP1/UAF1: Primary Screen; recombinant USP1/UAF1, Ub-Rhodamine cleavage fluorescence; Ubiquitin carboxyl-terminal hydrolase 1 (Homo sapiens), O94782; 390,000 compounds, 0.23% hits; Potency, µM (highest dose often 57.1 µM), without a hit: top-dose activity change, negative = inhibition, actives largely listed as inhibitors; AID 743255, 2014; note: potency is the fitted concentration of half-maximal effect; nearly all actives have a fitted effect of over 60% in size
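Step one: compound is pinned into 1nM USP1/UAF1 in HEPES pH 7.8 buffer with TCEP. Step two: 15 min room-temperature incubation. Step three: Ub-Rho (150nM final) starts cleavage, tracked by fluorescence over six one-minute reads.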
PLK1 PBD inh: qHTS for Inhibitors of PLK1-PDB (polo-like kinase 1 - polo-box domain): Primary Screen; 360,000 compounds, 2.8% hits; Serine/threonine-protein kinase PLK1 (Homo sapiens), P53350; Plk1 PBD binding of FITC phosphopeptide, fluorescence polarization; AID 720504, 2013; Potency, µM, inactives show max response, negative = inhibition, hits mostly inhibitors; note: potency is the fitted concentration of half-maximal effect; series mostly up to about 57 µM; nearly all actives have a fitted effect of over 65% in size
PI5P4K alpha inh: qHTS for Inhibitors of phosphatidylinositol 5-phosphate 4-kinase (PI5P4K); max response, %; Phosphatidylinositol 5-phosphate 4-kinase type-2 alpha (Homo sapiens), P48426; PI5P4Kalpha enzyme, ADP-Glo luminescence, 60 min; stronger effect = lower value; 330,000 compounds, 1.2% hits; active = max response of -50% or lower; inconclusive = between -30% and -50%; inactive = -30% or higher; note: value at the top dose of about 77 µM
Target sequence (P48426 whole entry, looked up): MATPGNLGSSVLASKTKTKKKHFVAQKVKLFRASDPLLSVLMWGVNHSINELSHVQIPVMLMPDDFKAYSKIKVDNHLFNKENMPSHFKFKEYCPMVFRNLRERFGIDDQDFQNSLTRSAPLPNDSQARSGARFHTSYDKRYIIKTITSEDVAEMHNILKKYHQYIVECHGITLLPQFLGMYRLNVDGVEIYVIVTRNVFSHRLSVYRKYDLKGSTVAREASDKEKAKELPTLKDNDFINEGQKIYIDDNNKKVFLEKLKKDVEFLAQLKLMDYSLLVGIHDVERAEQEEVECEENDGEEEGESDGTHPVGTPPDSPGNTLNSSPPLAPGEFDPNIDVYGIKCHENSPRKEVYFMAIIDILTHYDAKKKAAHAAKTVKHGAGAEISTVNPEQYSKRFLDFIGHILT
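Reactions run in 0.038 M HEPES pH 7.4, 0.28 mM EGTA, 0.1% CHAPS and 5% DMSO, with PI5P4Kalpha, substrate, compound and 5 microM ATP final, one hour at room temperature. Readout is ADP-Glo luminescence.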
USP2a block: qHTS Assay for Inhibitors of Ubiquitin-specific Protease USP2a Using CHOP2 as the Reporter; USP2 core, Ub-CHOP2 coupled fluorogenic reporter, 485/531; 330,000 compounds, 0.01% hits; Potency, µM (highest dose often 38.3 µM), for the others: at the top dose activity change, negative = inhibition, hits mostly inhibitors;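 note: potency is the fitted concentration of half-maximal effect; plate controls were DMSO wells for no effect and full inhibition by NEM control for full effect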
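Deubiquitinase activity read as fluorescence (485/531 nm) after Ub-CHOP2 cleavage activates the enterokinase reporter on its substrate; USP2 core 10nM, Ub-CHOP2 and substrate 25nM each, 30min compound preincubation then 60min RT; data normalized to NEM, curves fitted.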
WRN inhibitor: qHTS for Inhibitors of WRN Helicase; WRN helicase unwinding, fluorescent forked duplex, kinetic; 360,000 compounds, 0.46% hits; Bifunctional 3'-5' exonuclease/ATP-dependent helicase WRN (Homo sapiens), Q14191; Potency, µM (series often up to 114 µM), without a hit: at the highest dose activity change, negative = inhibition, actives largely listed as inhibitors; note: potency is the fitted concentration of half-maximal effect; nearly all actives have a fitted effect of over 55% in size
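WRN at 20 nM final was preincubated with compound for 15 min at room temperature; reaction started with 100 nM forked duplex oligonucleotide carrying fluorophore and quencher plus 2 mM ATP (final). Unwinding followed kinetically by red fluorescence (ex 525/em 598 nm).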
The depositor's hits bear a star; ? = inconclusive; . = no result shown; [ ] = remark or other dose. Only some compounds are listed: those with a hit (about 3.3% of all), similar ones and a draw of the others. Unless noted, calls come from the whole dose curve; as a rule, active = well fitted curve in the direction sought with a large enough effect; inconclusive = small, poorly fitted or top-dose-only effect, or another doubt; inactive = no such curve, though single readings can be large; an effect the other way counts as inactive or inconclusive. Unless noted, % is set by controls: 0 for no effect and ±100 for the full control effect.

SMILES | USP1 inh | PLK1 PBD inh | PI5P4K alpha inh | USP2a block | WRN inhibitor
CC(=O)COC(=O)C1CCN(S(=O)(=O)c2cc([N+](=O)[O-])ccc2Cl)CC1 | -24% | -24% | -53* | 0% | 0%[11.6 µM]
CC(=O)N1CCc2cc(S(=O)(=O)NC(Cc3ccccc3)C(=O)Nc3cccc(C)c3)ccc21 (centres undefined) | -23% | . | . | . | .
Cc1nnc(SCc2ccc([N+](=O)[O-])cc2)o1 | ? | 3.8µM* | -20 | 1% | -4%
COc1ccc(C2=NOC(C(=O)NCc3ccccn3)C2)cc1 (centres undefined) | -20% | 27µM* | ? | 0% | 6%
CN(C)c1ccc(CNS(=O)(=O)c2ccc3[nH]c4c(c3c2)CCCCC4)cc1 | -15% | . | . | . | .
COc1ccc(Cl)cc1NC(=O)CN(c1cccc(C)c1C)S(C)(=O)=O | -20% | . | . | . | .
Fc1cccc(CNc2ncnc3ccc(-c4cccnc4)cc23)c1 | . | . | . | 5% | .
CCOC(=O)C1Nc2ccccc2C2C(O)C(O)CC12 (centres undefined) | ? | 38µM* | -19 | . | -6%
O=C(NN1CCOCC1)c1cccc2ccccc12 | -16% | 30µM* | -17 | 1% | 8%
Cc1ccc(S(=O)(=O)/N=C(/Sc2ccccc2C(=O)O)c2ccccc2)cc1 | -17% | 19µM* | -3 | 0% | -5%[57.1 µM]
CC(=O)N=Cc1c(C)c(C#N)c(=O)n(C)c1O | -27% | -18% | -23 | -1% | 10%
CCOc1ccccc1NC(=O)c1nn(-c2ccc(C)cc2)c(=O)n(C)c1=O | 5% | . | . | . | .
c1ccc2c(c1)N1CCN=C1N2CCN1CCCCC1 | -8% | -16% | 2 | -1% | -9%
COCC(=O)Nc1nnc(Cc2ccc(OC)c(OC)c2)s1 | -23% | -3% | 1 | -1% | 15%
COC(=O)Nc1ccc(S(=O)(=O)N(CCO)CC(F)(F)C(F)F)cc1 | -17% | -12% | 7 | -9% | -6%
Cc1ccc(NC(=O)c2ccc(CNS(=O)(=O)c3ccc4c(c3)C(C)(C)C(=O)N4C)cc2)cc1F | -3% | . | . | . | .
O=C(NCc1cc(C(F)(F)F)ccc1Cl)c1cccc2c1C(=O)c1ccc(N3CCC(Cc4ccccc4)CC3)cc1S2(=O)=O | 314% | 24µM* | -8 | 13% | 1%
COc1ccc(CCN(Cc2cc3ccc(C)cc3n3nnnc23)C(C)=O)cc1OC | -8% | 3.4µM* | ? | -1% | ?
O=C(NCCCc1ccccc1)c1cc(COc2ccc(F)cc2Cl)on1 | -22% | 30µM* | 4 | 0% | -4%
CN(C)C(=O)c1ccc(NC(=O)c2cccc(S(=O)(=O)N3CCCc4ccccc43)c2)cc1 | -23% | -23% | -3 | -1% | -4%
Cn1nc(-c2ccccc2F)c2cc(C(=O)N3CCN(c4ccccc4F)CC3)sc21 | -32% | . | . | . | .
CC(C)Oc1ccc(OCCn2c(=S)[nH]c3c(N)ncnc32)cc1 | -19% | 11µM* | -5 | 1% | 0%
COc1ccc(NC(=O)C(C)n2nc(-c3ccc(C)c(C)c3)ccc2=O)cc1OC (centres undefined) | -17% | . | . | . | .
CC1CCC(NC(=O)CCCn2sc3ccccc3c2=O)CC1 (centres undefined) | -12% | 27µM* | -3 | 1% | 7%
COc1ccc(CN2C(=O)NC3(CCCCCC3)C2=O)cc1F | -8% | 3.4µM* | ? | 1% | 7%
SMILES | USP1 inh | PLK1 PBD inh | PI5P4K alpha inh | USP2a block | WRN inhibitor
NC(=S)N=Nc1c(O)[nH]c2ccc(F)cc12 | -19% | 0% | -10 | -2% | -17%
COc1cccc(C(=O)Nc2sc3c(c2C#N)CCN(C(C)=O)C3)c1 | -18% | 24µM* | -26 | 6% | 4%
COc1ccccc1NC(=O)Cn1c(=O)c(CNc2ccc(C)cc2)cc2cc3c(cc21)OCCO3 | -24% | . | . | . | .
Cc1cc(C)cc(NC(=O)N2CCC(CN3CCCCCC3)CC2)c1 | -22% | . | . | . | .
NS(=O)(=O)c1ccc(-c2cccc(/C=C3\SC(=O)NC3=O)c2)cc1 | ? | -25% | -56* | 0% | -16%
CCN(c1cc(C)cc(C)c1)S(=O)(=O)c1nnc(NC(=O)c2cccc(F)c2)s1 | -7% | . | . | . | .
CCc1ccc(NC(=O)c2cc(C(C)=O)n3ccccc23)cc1 | -25% | . | . | . | .
O=C(O)c1ccccc1NS(=O)(=O)c1ccc(NNC(=S)Nc2ccc(OC(F)F)cc2)c([N+](=O)[O-])c1 | ? | 11µM* | -82* | -2% | ?
CC(CCc1ccccc1)NC(=O)Cn1c(=O)nc(-c2ccccc2F)c2cc(Cl)ccc21 (centres undefined) | 2% | . | . | . | .
CC(=O)n1nc(-c2ccc(Cl)cc2)nc1NCc1ccco1 | ? | 21µM* | . | 1% | -9%
CCOc1ccc(OCC)c(Nc2cc(C)nc3nc(-c4ccco4)nn23)c1 | -6% | . | . | . | .
COC(=O)n1c(=O)oc2ccccc21 | -16% | -9% | -5 | 1% | -22%[57.1 µM]
Nc1nc(O)c(Sc2ccccc2[N+](=O)[O-])c(=O)[nH]1 | -12% | 12µM* | 2 | -2% | -3%
CCOC(=O)CNC(=O)c1cccnc1 | 2% | 24µM* | 0 | 3% | -1%
O=C(CCN1Cc2ccccc2C1)c1ccc2c(c1)OCCO2 | -13% | 24µM* | . | -6% | -18%
COc1cc(NC(=S)N2CCN(c3ccccn3)CC2)c(OC)cc1Cl | -8% | 24µM* | -11 | 4% | 0%
COc1ccc2[nH]c(O)c(N=NC(=O)c3ccc(NS(=O)(=O)c4cccs4)cc3)c2c1 | -19% | -6% | -88* | 4% | ?
COc1ccc(N)c2c1C(=O)c1ccccc1C2=O | -6% | -1% | 1 | -3% | 20µM*
O=C(CN1CCN(Cc2ccc(F)cc2)C1=O)NCc1ccccc1 | -17% | . | . | . | .
CCOc1cc(C#N)c(NC(=O)Cn2nnc(-c3ccc(C)cc3)n2)cc1OCC | -21% | . | . | . | .
COCc1cc(C)nc(SCc2ccc(F)cc2)c1C#N | 2% | 24µM* | -2 | -11% | -1%
CCC(CC)C(=O)c1c[nH]c(C(=O)NCCc2ccccn2)c1 | -8% | 27µM* | 5 | 3% | 6%
Cc1ccc(-c2nc3ccccc3o2)cc1NC(=O)c1cccc2c(Cl)cccc12 | -12% | . | . | . | .
CCOC(=O)C1CCCN(C(=O)c2ccc3c(c2)sc2nc(-c4cccc(OC)c4)cn23)C1 (centres undefined) | -7% | . | . | . | .
